Measured values published in PubChem BioAssay AID493168 (National Center for Advancing Translational Sciences (NCATS), 2011).
Results filed as inconclusive are left out. A call without a number means that no potency is given here. Activity calls are given as the source filed them. Calls come from the whole dose curve; as a rule, active = well fitted inhibition curve with a large enough effect; inconclusive = small, poorly fitted or top-dose-only effect, or effect the other way; inactive = flat fitted curve, though single readings scatter.

Biological target: Ubiquitin carboxyl-terminal hydrolase 2 (Homo sapiens) (UniProt O75604)
Assay: Confirmation Assay for Inhibitors of Ubiquitin-specific Protease USP2a Using CHOP2 as the Reporter; note: nearly all actives have a fitted effect of over 55% in size
Settings: USP2 core, Ub-CHOP2 coupled reporter fluorescence; series mostly up to 38.3 µM
In short: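 Ub-CHOP2 cleavage coupled to reporter activation was read by fluorescence after 60 min at RT, with 25 nM final Ub-CHOP2 and substrate. Enzyme (10 nM final USP2 core) first sat 30 min with compound; data were normalized to NEM and fitted to concentration-response curves.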
Potency is the fitted concentration of half-maximal effect.

Ubiquitin carboxyl-terminal hydrolase 2 (Homo sapiens), sequence (O75604 whole entry, looked up): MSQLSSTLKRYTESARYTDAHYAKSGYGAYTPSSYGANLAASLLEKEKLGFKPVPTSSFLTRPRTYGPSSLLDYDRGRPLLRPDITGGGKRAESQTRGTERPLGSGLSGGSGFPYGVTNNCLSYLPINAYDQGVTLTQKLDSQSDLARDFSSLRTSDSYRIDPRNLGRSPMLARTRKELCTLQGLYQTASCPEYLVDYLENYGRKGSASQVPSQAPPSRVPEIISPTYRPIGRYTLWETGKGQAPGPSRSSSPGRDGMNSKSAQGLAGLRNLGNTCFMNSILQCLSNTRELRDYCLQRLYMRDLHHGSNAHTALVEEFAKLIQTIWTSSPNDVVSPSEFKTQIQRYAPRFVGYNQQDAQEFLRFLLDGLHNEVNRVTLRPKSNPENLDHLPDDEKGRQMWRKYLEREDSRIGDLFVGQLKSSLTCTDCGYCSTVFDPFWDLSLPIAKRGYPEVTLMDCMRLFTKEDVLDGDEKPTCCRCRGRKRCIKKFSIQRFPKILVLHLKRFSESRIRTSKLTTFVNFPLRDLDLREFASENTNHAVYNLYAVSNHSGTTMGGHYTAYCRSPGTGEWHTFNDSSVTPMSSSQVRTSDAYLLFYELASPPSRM

Structure (SMILES) | Potency
CCC(C)c1ccc(O)c(N)c1 (stereo not given) | inactive
Cc1cc(C)c2c(N=CN(C)C)c(C(=O)N3CCN(c4ncccn4)CC3)sc2n1 | inactive
CSCCC(NC(=O)c1cc(C(C)(C)C)oc1C)C(=O)O (stereo not given) | inactive
CC(C)(C)[C@H]1COC(=O)[C@@H](Cc2ccc(F)cc2)C/C=C\C[C@@H](CC(=O)N[C@@H](CO)Cc2ccccc2)C(=O)N1 | inactive
Oc1c(Cl)cc(Cl)c(Cl)c1Cc1c(O)c(Cl)cc(Cl)c1Cl | 5.21 µM (active)
CC(C)n1c(/C=C/[C@H](O)C[C@H](O)CC(=O)O)c(-c2ccc(F)cc2)c2ccccc21 | inactive
O=C(/C=C/c1ccc(Cl)c([N+](=O)[O-])c1)Nc1ccc(N2CCCC2)cc1 | inactive
CNc1sc(C(=O)c2ccc(F)cc2)c(N)c1-c1nc2ccccc2s1 | inactive
O=C(N/N=C/c1ccc(F)cc1)c1cc(-c2ccco2)nc2ccccc12 | 18.5 µM (active)
Cc1ccc2c(c1)c1c3n2CCN(C(=O)Cn2c(-c4ccccc4)noc2=O)C3CCC1 (stereo not given) | inactive
C=CCn1c(O)c(C(CC)=NCCN2CCOCC2)c(=O)[nH]c1=O | inactive
CCCCNC(=O)Nc1ccccc1C(=O)NCc1ccco1 | inactive
CC(C)(C)[C@H]1COC(=O)[C@@H](Cc2ccc(F)cc2)C/C=C\C[C@@H](CC(=O)N[C@H](CO)Cc2ccccc2)C(=O)N1 | inactive
COc1ccccc1-n1c(SCC(=O)Nc2ccc(C)cc2)nc(O)cc1=O | inactive
O=C(Nc1ccccc1)c1cc(Cl)nc2ccccc12 | inactive
O=C(CSc1ccc2nnc(-c3cccc(F)c3)n2n1)N1CCCc2ccccc21 | inactive
Oc1ccccc1/C=N/Nc1ncc(Br)cn1 | inactive
C#CCOCCOCCOCCNc1nc(N2CCN(C(=O)CCCCCCCCCCNC(=O)[C@H](CCCCN)n3cc(CCO)nn3)CC2)nc(N2CCN(C(=O)CCCCCCCCCCNC(=O)[C@H](CCCCN)n3cc(C[C@@H](C)CC)nn3)CC2)n1 | 8.26 µM (active)
COc1ccc(C(=O)C[N+]2(C)CCOCC2)cc1 | inactive
COC(=O)c1ccccc1NC(=O)CSc1nc(O)cc(=O)n1C1CCCC1 | inactive

Structure (SMILES) | Potency
Cc1ccccc1OCc1nc2ccccc2c(=O)n1N | inactive
Cc1ccccc1N=C1NC(=O)CS1 | inactive
Nc1ccc2nc(-c3cccc(-c4nc5ccc(N)cc5[nH]4)c3)[nH]c2c1 | inactive
COc1cccc(/C=N/n2c(SC)nnc2-c2ccccc2)c1O | inactive
O=c1cc2oc3cc(O)c(O)cc3c(-c3ccccc3[N+](=O)[O-])c-2cc1O | 18.5 µM (active)
O=C(Nc1ccc(Oc2ccc(Cl)cc2)cc1)c1ncn[nH]1 | inactive
COc1ccc(OC)c(NC(=O)CSc2nc(O)cc(=O)n2CC(C)C)c1 | inactive
O=C(c1ccccc1)c1ccc2nc(-c3ccco3)c(-c3ccco3)nc2c1 | inactive
N#Cc1cc(Sc2ccccn2)c(Sc2ccccn2)cc1C#N | inactive
COc1ccccc1N1C(=O)CC(N2CCc3ccccc32)C1=O (stereo not given) | inactive
Cn1nnnc1Sc1ncnc2scc(-c3ccc4c(c3)OCO4)c12 | inactive
O=C(NC1CCCCC1)C(c1ccco1)N(C(=O)c1csnn1)c1cccc(F)c1 (stereo not given) | inactive
N=C1C(c2nc3ccccc3c(=O)[nH]2)=C(O)CN1CCc1ccccc1 | inactive
O=C1COc2ccc(C(=O)COC(=O)/C=C/c3ccc(Br)o3)cc2N1 | 9.27 µM (active)
CC1=NC(C(F)(F)F)(C(F)(F)F)C2=C(CC(C)(C)CC2=O)N1Cc1ccco1 | inactive
O=C(O)c1cc(N2N=C(C(F)(F)F)/C(=C/C=C/c3ccco3)C2=O)ccc1Cl | 5.85 µM (active)
COCCN1Cc2cccc(C(=O)N3CCN(c4cc(C)ccc4C)CC3)c2C1=O | inactive
Cc1ccc(N(CC(=O)Nc2ccc(S(=O)(=O)N3CCOCC3)cc2)S(C)(=O)=O)cc1C | inactive
C#CCOCCOCCOCCNc1nc(N2CCN(C(=O)CCCCCCCCCCNC(=O)[C@H]([C@@H](C)CC)n3cc(CCCCCN)nn3)CC2)nc(N2CCN(C(=O)CCCCCCCCCCNC(=O)[C@H](CCCCN)n3cc(CCCC(=O)O)nn3)CC2)n1 | 13.1 µM (active)
CSc1cccc(NC(=O)c2ccccc2N(C)S(C)(=O)=O)c1 | inactive
